Where two headings read alike, the source gives them in different places.

For one assay, the system named is GRK1. The settings on record: concentration: 1 μM, replicates: in singlicate; n = 1.
For the next assay, the system named is T1, GRK2.
T1 construct: gene ADRBK1
To be noted: concentration: 1 μM, replicates: in singlicate; n = 1.

The next assay relates to T2, GRK3.
T2 construct: gene ADRBK2
The settings on record: concentration: 1 μM, replicates: in singlicate; n = 1.

The test system of another assay is GRK4. The settings on record: concentration: 1 μM, replicates: in singlicate; n = 1.
The next assay has as its system GRK7. To be noted: concentration: 1 μM, replicates: in singlicate; n = 1.
Another assay deals with GSK3A. To be noted: concentration: 1 μM, replicates: in singlicate; n = 1.
For another assay, the system named is GSK3B. The settings on record: n = 1.
The test system of the next assay is T3, HASPIN.
T3 construct: gene GSG2
The settings on record: concentration: 1 μM, replicates: in singlicate; n = 1.

For another assay, the system named is HCK. The settings on record: concentration: 1 μM, replicates: in singlicate; n = 1.
Another assay deals with HIPK1. The settings on record: concentration: 1 μM, replicates: in singlicate; n = 1.
Another assay relates to HIPK2. The settings on record: concentration: 1 μM, replicates: in singlicate; n = 1.
The subject of the next assay is HIPK3. To be noted: concentration: 1 μM, replicates: in singlicate; n = 1.
The test system of another assay is HIPK4. To be noted: concentration: 1 μM, replicates: in singlicate; n = 1.
The test system of another assay is HPK1. To be noted: concentration: 1 μM, replicates: in singlicate; n = 1.
For another assay, the system named is HUNK. To be noted: concentration: 1 μM, replicates: in singlicate; n = 1.
Another assay relates to ICK. To be noted: concentration: 1 μM, replicates: in singlicate; n = 1.
Another assay concerns IGF1R. To be noted: concentration: 1 μM, replicates: in singlicate; n = 1.
In the next assay the test system is T4, IKK-alpha.
T4 construct: gene CHUK
To be noted: concentration: 1 μM, replicates: in singlicate; n = 1.

A further assay concerns T5, IKK-beta.
T5 construct: gene IKBKB
To be noted: concentration: 1 μM, replicates: in singlicate; n = 1.

The subject of the next assay is T6, IKK-epsilon.
T6 construct: gene IKBKE
To be noted: concentration: 1 μM, replicates: in singlicate; n = 1.

The mark [1] stands for this setting: concentration: 1 μM, replicates: in singlicate.
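Note: KINOMEscan kinase panel screen.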

`CCCc1ccc(S(=O)(=O)NC2CCN(c3ccnc(Nc4ccc(OC)cc4)n3)C2)cc1` (stereo not drawn) [GSK1379737]: the “%Inh” value in the assay on GRK1 amounted to 0%; in the assay on GRK2, 0%; with GRK3, 67%; with GRK4, 0%; with GRK7, 0%; with GSK3A, 7%. The “%Inh” value with GSK3B (setting [1]) was 8%; with HASPIN, 14%; in the assay on HCK, 0%; in the assay with HIPK1, 0%; in the assay with HIPK2, 0%; in the assay with HIPK3, 8%. Further, the “%Inh” value in the assay with HIPK4 is 0%; in the assay with HPK1, 31%; in the assay with HUNK, 10%; in the assay with ICK, 0%; in the assay on IGF1R, 8%; with IKK-alpha, 36%. Besides, the “%Inh” value in the assay with IKK-beta and with IKK-epsilon was 0% throughout.
Turning to `CC(=O)Nc1n[nH]c2ncc(-c3ccccc3)cc12` [SB-548492], the “%Inh” value in the assay on GRK1 was 26%; in the assay with GRK2 it was 0%; in the assay with GRK3, 0%; in the assay on GRK4, 18%; in the assay on GRK7, 31%; in the assay on GSK3A it was 78%. For the same compound, the “%Inh” value in the assay with GSK3B (1 µM) was found to be 50%; in the assay with HASPIN it was 42%; with HCK, 9%; with HIPK1, 45%; in the assay on HIPK2, 48%; with HIPK3, 34%. Further, the “%Inh” value worked out at 7% in the assay with HIPK4; 23% with HPK1; 24% with HUNK; 28% in the assay with ICK; 10% in the assay on IGF1R; 0% in the assay with IKK-alpha. For the same compound, the “%Inh” value in the assay with IKK-beta stood at 22%; with IKK-epsilon it was 0%.
Turning to `Nc1n[nH]c2nnc(-c3ccccc3)cc12` [SB-517389], the “%Inh” value is reported as 0% with GRK1; 0% with GRK2; 0% with GRK3; 0% in the assay with GRK4; 0% in the assay with GRK7; 71% in the assay with GSK3A. Moreover, the “%Inh” value in the assay with GSK3B (1 µM) is given as 19%; with HASPIN it was 0%; with HCK it was 0%; in the assay on HIPK1, 56%; in the assay with HIPK2 it was 55%; in the assay on HIPK3, 83%. The “%Inh” value in the assay with HIPK4 is recorded as 0%; in the assay with HPK1, 35%; in the assay on HUNK, 32%; in the assay on ICK it was 6%; in the assay on IGF1R, 0%; with IKK-alpha it was 6%. The “%Inh” value in the assay on IKK-beta is recorded as 23%; with IKK-epsilon, 22%.
With `O=C(Nc1n[nH]c2nc(-c3ccco3)c(Br)cc12)c1ccc(CN2CCCC2)cc1.O=C(O)[C@H](O)[C@@H](O)C(=O)O` [SB-742352], the “%Inh” value in the assay with GRK1 is 6%; with GRK2, 0%; in the assay on GRK3 it was 0%; with GRK4, 20%; in the assay on GRK7, 0%; with GSK3A, 76%. The “%Inh” value in the assay with GSK3B (setting [1]) came to 15%; with HASPIN, 15%; in the assay with HCK it was 26%; in the assay with HIPK1, 0%; in the assay with HIPK2 it was 0%; in the assay on HIPK3, 0%. For the same compound, the “%Inh” value is listed as 0% in the assay on HIPK4; 17% in the assay on HPK1; 0% with HUNK; 37% in the assay with ICK; 0% with IGF1R; 0% with IKK-alpha. The “%Inh” value in the assay on IKK-beta and in the assay on IKK-epsilon was 0% throughout.
`CSc1ccc(NC2=C(c3ccccc3Cl)C(=O)NC2=O)cc1` [SB-342411]: the “%Inh” value with GRK1 is on record as 0%; with GRK2, 0%; in the assay with GRK3 it was 0%; in the assay on GRK4, 3%; in the assay on GRK7 it was 0%; with GSK3A, 81%. Also, the “%Inh” value in the assay on GSK3B (1 µM) is reported as 29%; with HASPIN, 0%; with HCK it was 0%; with HIPK1, 8%; in the assay on HIPK2 it was 0%; with HIPK3 it was 31%. Further, the “%Inh” value in the assay with HIPK4 amounted to 0%; in the assay on HPK1, 0%; in the assay with HUNK, 0%; with ICK it was 40%; with IGF1R it was 6%; in the assay with IKK-alpha it was 0%. Besides, the “%Inh” value is recorded as 0% with IKK-beta and 44% in the assay with IKK-epsilon.
For `CC(C)(C)OC(=O)NC1CCCN(c2cc(-c3ccc4c(N)n[nH]c4c3)nc(N)n2)C1` (stereo not drawn) [GSK2286096], the “%Inh” value in the assay with GRK1, in the assay with GRK2, in the assay with GRK3, in the assay on GRK4, in the assay on GRK7 and in the assay with GSK3A was 0% throughout. Further, the “%Inh” value in the assay with GSK3B (setting [1]) was 11%; with HASPIN, 1%; in the assay with HCK it was 0%; with HIPK1, 0%; in the assay with HIPK2, 0%; in the assay on HIPK3 it was 12%. The “%Inh” value in the assay with HIPK4 was determined as 0%; in the assay with HPK1, 26%; with HUNK, 5%; in the assay with ICK it was 7%; in the assay with IGF1R it was 0%; with IKK-alpha, 0%. The results for the “%Inh” value in the assay on IKK-beta and in the assay with IKK-epsilon were 0% and 12%, respectively.

The record behind these values is publication PMC5540273 (PLoS ONE, 2017).
